Experimental data from PubChem BioAssay AID2685 (National Center for Advancing Translational Sciences (NCATS), 2010).
Values joined by “and” are separate entries in the source; they are usually repeats but may differ in a detail not shown here. Equal entries are not always repeated. Hit rate of the full screen: of about 320,000 compounds, about 2,100 (0.66%) were called active. Not shown: some 53% with an inconclusive outcome. Calls come from the whole dose curve; as a rule, active = well fitted inhibition curve with a large enough effect in the signal ratio, with a control signal flat (not every such curve was filed as active); inconclusive = small, poorly fitted or top-dose-only effect, or effect the other way, or a change in a side signal; inactive = flat fitted curve, though single readings scatter; the % refers to the signal ratio. Only a selection was taken, and actives are over-represented in it overall.

Experiment: qHTS Assay for Lipid Storage Modulators in Drosophila S3 Cells;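 for cell number change: cells counted by Cell Tracker Red CMTPX staining in the red channel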; for lipid storage change, negative = inhibition: % is set by controls: 0 for no effect and ±100 for the full control effect
Conditions: BODIPY lipid droplet fluorescence, 18-24 h, cells fed with added oleic acid; cell number change: measured here: cell count max response; series mostly up to 46.1 µM; lipid storage change, negative = inhibition: at the top concentration
How it was run: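 Laser-scanning cytometry quantifies lipid droplet accumulation (500–530 nm total intensity; droplet/cell object ratio) in oleic acid-fed (400 uM added) Drosophila S3 cells treated with a concentration series. 20 uM Triacsin C defined 100% inhibition.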
Potency is the fitted concentration of half-maximal effect.

Structure (SMILES)	lipid storage change, negative = inhibition	cell number change	outcome	Potency
COc1ccc(N2CCN(C(=O)C3CCN(S(=O)(=O)c4ccc5c(c4)oc(=O)n5C)CC3)CC2)cc1	–	–	inactive	–
Cc1ccc(-n2nc(C)c(C(=O)N3CCN(C(=O)c4ccco4)CC3)c2-n2cccc2)cc1	–	-18.3%	–	16.4 µM (active)
CCN(CC)S(=O)(=O)c1ccc(F)cc1	-5.13% (inactive)	12.5%	–	–
CC1=Nc2ccccc2/C1=C\c1nc(-c2ccc(F)cc2)oc1O	–	-8.49%	–	4.11 µM (active)
CC(=O)Nc1ccc(NC(=O)CC(NC(=O)c2ccccc2)c2ccccc2)cc1 (configuration not stated)	2.63% (inactive)	19%	–	–
CCc1cc(C(=O)N2CCN(S(=O)(=O)c3ccc(Cl)cc3)CC2)sc1C	–	6.97%	–	11.6 µM (active)
COc1ccc(C(=O)NCCOc2cccc(OC)c2)cc1	14.8% (inactive)	26.7%	–	–
CN1/C(=C/c2cccc[n+]2CCO)Sc2ccccc21	-13.9% (inactive)	0.676%	–	–
Cc1cc(C(=O)Nc2ccccc2C(=O)O)ccc1NC(=O)COc1cccc([N+](=O)[O-])c1	12.2% (inactive)	6.05%	–	–
O=C(Nc1ccc(C(=O)N2CCOCC2)cc1)Nc1cccc(Cl)c1	14.8% (inactive)	5.64%	–	–
CCc1nn(CC(=O)NCCCN(CC)CC)c(=O)c2cc3sc(C)cc3n12	11% (inactive)	7.9%	–	–
Cc1cc(C)n(CCC(=O)N=Nc2c(O)[nH]c3ccc(Br)cc23)n1	4.25% (inactive)	-11.1%	–	–
O=C1Cc2ccccc2N1c1ccccc1	8.9% (inactive)	11.5%	–	–
N#Cc1nc(Cc2ccccc2)oc1N1CCCC1	–	-9.44%	inactive	–
CCC(C)NC(=O)c1c(N)n(/N=C/c2ccccn2)c2nc3ccccc3nc12 (configuration not stated)	16.9% (inactive)	8.8%	–	–
O=C(NC(Cc1ccccc1)C(=O)O)/C(=C\c1cccc([N+](=O)[O-])c1)NC(=O)c1ccco1 (configuration not stated)	–	–	inactive	–
COc1cc(C(=O)NC(c2ccccc2)c2ccccc2)cc(Cl)c1OC	-11.7% (inactive)	14.2%	–	–
O=C(Cn1cc([N+](=O)[O-])cn1)Nc1nccs1	3.37% (inactive)	10.2%	–	–
COc1ccc(/C=N/N=C2/NC(=O)C(c3ccccc3)(c3ccccc3)S2)cc1	–	1.45%	–	16.4 µM (active)
COc1ccc(C(=O)N/N=C(\C)CC(=O)Nc2cccc(C(F)(F)F)c2)cc1	-0.39% (inactive)	-2.05%	–	–
CN(C)S(=O)(=O)c1ccc2c(c1)Cc1cc(S(=O)(=O)N(C)C)ccc1-2	-3.2% (inactive)	7.91%	–	–
COc1ccc(CNC(=O)[C@H](C)NC(=O)C2CCN(S(=O)(=O)c3ccc(F)cc3)CC2)cc1	–	3.44%	–	18.4 µM (active)
CCC(=O)N1CCN(c2ccc(Cl)cc2NC(=O)c2ccc([N+](=O)[O-])o2)CC1	–	-10.1%	–	5.8 µM (active)

Structure (SMILES)	lipid storage change, negative = inhibition	cell number change	outcome	Potency
COc1ccc(CCNC(=O)CN(Cc2ccc(Cl)cc2)S(C)(=O)=O)cc1	-18.7% (inactive)	-16.1%	–	–
CCOCCCNc1nc(-c2ccccc2)nc2ccccc12	–	9.97%	–	4.61 µM (active)
COc1ccc(CCNS(=O)(=O)c2ccc(Cl)cc2)cc1OC	–	-15.3%	–	1.64 µM (active)
S=C1NCCOCCOCCOCCNC(=S)N2CCOCCOCCN1CCOCCOCC2	12.4% (inactive)	-2.24%	–	–
O=[N+]([O-])c1ccc(N2CCN(CCO)CC2)cc1Sc1nc2ccccc2[nH]1	-5.35% (inactive)	-10.6%	–	–
COc1ccc(CN(Cc2ccc(OC)cc2)S(=O)(=O)c2ccc(-n3cnnn3)c(C)c2)cc1	-11.8% (inactive)	-0.43%	–	–
Cc1ccc(C(=O)Nc2cccc(C(F)(F)F)c2)cc1NC(=O)c1nccnc1N	-14.7% (inactive)	-18.4%	–	–
Cc1ccc(NC(=O)CSc2ccccc2NC(=O)c2cccc(Cl)c2)cc1Cl	-2.45% (inactive)	-1.09%	–	–
COCCN1C(=O)N[C@H](c2cccc(C(F)(F)F)c2)C(C(=O)OC)=C1C	-4.45% (inactive)	3.4%	–	–
COc1ccc(C(=O)OC(C(=O)c2ccccc2)c2ccccc2)cc1 (configuration not stated)	-14.1% (inactive)	-12.3%	–	–
Cc1c(C)n(CCO)c2ncnc(Nc3ccc(F)cc3)c12	1.25% (inactive)	17.8%	–	–
O=C(c1ccccc1)N1CCC(CC2CC(c3cccc(Br)c3)=NO2)(C(=O)NCC2CCCCC2)CC1 (configuration not stated)	-12% (inactive)	21.3%	–	–
CN(c1ccccc1)S(=O)(=O)c1ccc(C(=O)N2CCCC2)cc1	15.8% (inactive)	-4.2%	–	–
CCNC(=S)NNC(=O)c1ccc(=O)n(Cc2ccccc2)c1	12.6% (inactive)	8.31%	–	–
CCOC(=O)c1cnc2c(C)c(-c3ccccc3)[nH]n2c1=O	-2.41% (inactive)	6.05%	–	–
O=C(NC(Cc1ccccc1)C(=O)O)C1CCCCC1 (configuration not stated)	-0.512% (inactive)	-3.98%	–	–
Cc1ccc(S(=O)(=O)C2(C(=O)NC3CCCCC3C)CC2)cc1 (configuration not stated)	-7.07% (inactive)	-11.4%	–	–
COc1ccc(-n2c(O)c(/C=N/NS(=O)(=O)c3cccc([N+](=O)[O-])c3)c3ccccc3c2=O)cc1OC	–	-20.8%	–	16.4 µM (active)
CC1(C)CC2(C)Nc3ccccc3N2C(=S)N1 (configuration not stated)	3.67% (inactive)	-13.1%	–	–
CN(Cc1ccccc1)CC(O)COc1ccc(CNCCOc2cccnc2)cc1 (configuration not stated)	9.6% (inactive)	3.58%	–	–
Cc1ccc2occ(/C=N/NC(=O)c3ccccc3O)c(=O)c2c1	–	1.16%	inactive	–
CC(Oc1ccccc1)c1nnc(SCC(=O)NC2CC2)n1C (configuration not stated)	-12.4% (inactive)	17.8%	–	–
Cc1cccc(N(CC(=O)Nc2ccccc2F)S(C)(=O)=O)c1	–	–	–	6.51 µM (active)

Structure (SMILES)	lipid storage change, negative = inhibition	cell number change	outcome	Potency
COC(=O)c1ccc(COC(=O)C2CC(O)CN2S(=O)(=O)c2ccc([N+](=O)[O-])cc2)cc1 (configuration not stated)	-0.843% (inactive)	2.24%	–	–
CCC1(c2ccc(F)cc2)NC(=O)N(CC(=O)N2CCOCC2)C1=O (configuration not stated)	–	-2.03%	inactive	–
COc1ccccc1C1=CC(=O)C[C@H](c2ccc(Cl)cc2)C1	12.6% (inactive)	-15.5%	–	–
CCCCn1c(=O)nc2n(-c3ccc(Cl)cc3)c3ccccc3cc-2c1=O	16.3% (inactive)	–	–	–
OCCC1CN(Cc2cc3c(cc2Cl)OCO3)CCN1C1CCCCC1 (configuration not stated)	18% (inactive)	2.14%	–	–
O=C(CSc1nccn1Cc1ccco1)Nc1ccccc1	-11.6% (inactive)	2.09%	–	–
COc1ccc(NS(=O)(=O)c2ccc(C)c(C(=O)N(C)Cc3ccc(OC)cc3OC)c2)cc1	-11.3% [at 0.0737 µM] (inactive)	–	–	–
CC1=C(C(=O)N(C)C)C(c2ccc(N3CCOCC3)cc2)NC(=O)N1 (configuration not stated)	10.6% (inactive)	–	–	–
COC(CNC(=O)c1ccc2nc(-c3ccccc3)c(-c3ccccc3)nc2c1)OC	0.217% (inactive)	-6.61%	–	–
O=C(Nc1nccs1)c1ccccc1Br	–	3.63%	inactive	–
CCOC(=O)c1sc(NC(=O)c2cccs2)nc1C	-6.52% (inactive)	7.32%	–	–
CCOC(=O)C1(CC2CC2)CCN(C(=O)c2cc(C3CC3)nc3ccccc23)CC1	–	-20.4%	–	25.9 µM (active)
CCc1ccc(NC(=O)CN(N=Nc2nonc2C)c2nonc2C)cc1	–	–	inactive	–
O=C(CCN1C(=O)/C(=C/c2ccccc2F)SC1=S)NC1C=CS(=O)(=O)C1 (configuration not stated)	–	–	inactive	–
O=C(COC(=O)c1ccc(NS(=O)(=O)c2ccc(F)c(F)c2)cc1)NCC1CCCO1 (configuration not stated)	9.43% (inactive)	10.2%	–	–
O=C(CSCC(=O)NCc1ccco1)NCc1ccco1	–	16.7%	–	6.51 µM (active)
COc1cc(CNc2ncn[nH]2)ccc1OCC(=O)NC(C)(C)C	15.6% (inactive)	-0.636%	–	–
CC(=O)Nc1ccc(S(=O)(=O)Nc2nccc(C)n2)cc1	–	1.57%	inactive	–
c1csc(Cc2nc3ccccc3[nH]2)c1	–	–	inactive	–
Cc1ccc(N(CC(N)=O)C2SC(=O)NC2=O)cc1 (configuration not stated)	–	8.58%	inactive	–
CCN(Cc1ccccc1)C(=O)COC(=O)c1cnc(C)cn1	-29.5% (inactive)	–	–	–
O=c1cc2c(n[nH]1)-c1ccccc1CC2	-0.241% (inactive)	1.15%	–	–
COCCc1nn2c(=O)cc(COC(=O)c3cc(OC)c(OC)c(OC)c3)nc2s1	-24.2% (inactive)	–	–	–

Structure (SMILES)	lipid storage change, negative = inhibition	cell number change	outcome	Potency
O=C1S/C(=C\c2ccccc2)C(=O)N1CC(O)Cn1c2ccccc2c2ccccc21 (configuration not stated)	–	8.53%	–	9.2 µM (active)
N#CC(C(=O)O)=C1CCCC1	–	-10.5%	–	23.1 µM (active)
Cc1nnc(SCCN2C(=O)c3ccccc3C2=O)[nH]c1=O	21.9% (inactive)	-14.8%	–	–
Cc1cccc(OCc2cc(-c3ccccc3)no2)c1C	26% (inactive)	19.4%	–	–
COc1ccc(OC)c(C2=NOC(C(=O)NCc3cccs3)C2)c1 (configuration not stated)	-0.872% (inactive)	19.5%	–	–
O=C(Cn1cnc2ccccc2c1=O)c1ccccc1	3.76% (inactive)	-5.21%	–	–
O=C(CN1CCCCCC1)Nc1cccc(NC(=O)CN2CCCCCC2)c1	-3.29% (inactive)	-11.3%	–	–
CCOC(=O)c1sc2nc(CSc3nc4ccccc4n3CC)[nH]c(=O)c2c1C	–	-16.4%	inactive	–
CC(=O)C1=C(O)C(=O)N(CCc2c[nH]c3ccccc23)C1c1ccccc1 (configuration not stated)	27.1% (inactive)	3.29%	–	–
CN(C)S(=O)(=O)Nc1cccc(Br)c1	–	0.321% and 14.1%	–	inactive
O=S(=O)(NCc1cccnc1)c1ccc(Br)c2ccccc12	–	10.4%	inactive	–
O=C(CCS(=O)(=O)c1ccccc1)Nc1ncc([N+](=O)[O-])s1	–	-3.6%	–	4.61 µM (active)
CCc1cc(=O)oc2c3c(cc(OCC(=O)NCCC(=O)O)c12)OC(C)(C)CC3	1.64% (inactive)	4.77%	–	–
CCc1cc2c(-c3ccccc3)cc(=O)oc2cc1OCC(C)=O	–	-1.82%	–	0.651 µM (active)
COc1ccccc1NC(=O)c1ccc(-c2ccccc2[N+](=O)[O-])o1	-1.69% (inactive)	–	–	–
CC(=O)c1c(C(C)=O)c(C)n(-c2ccc(C)c(NC(=O)c3ccccc3Cl)c2)c1C	7.18% (inactive)	-18.6%	–	–
COC(=O)c1ccc(Cc2ccc(C(=O)OC)o2)o1	9.86% (inactive)	11%	–	–
N#Cc1nc(COc2ccc(Br)cc2)oc1N1CCCCCC1	17.2% [at 9.22 µM] (inactive)	7.38%	–	–
CCOc1ccc(NC(=O)Nc2cc(OCC(F)(F)F)cc(OCC(F)(F)F)c2)cc1	–	-25.7%	–	5.8 µM (active)
COc1ccccc1NC(=O)Nc1ccc(Br)cn1	21.8% (inactive)	-23.3%	–	–
COC(=O)c1sccc1N/N=C/c1cccc(Oc2ccccc2)c1	10.2% (inactive)	-12.1%	–	–
Cc1cccc(NC(=O)c2sc(Cl)nc2C)c1C	17.3% (inactive)	27.7%	–	–
COc1ccc(-n2c(C)cc(/C=C3\SC(=S)N(Cc4ccco4)C3=O)c2C)cc1	-4.8% (inactive)	-10.6%	–	–
